# According to PubChem BioAssay (NCI):
# This is part of a sample that, as a whole, favours compounds with a hit. Of some 83,000 tested, about 20% had one in any assay.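 The test compound was applied at a single concentration to cells in 96-well plates for 48 hours, and percent growth was recorded.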 Activity calls are given as the source filed them. How the source made its calls: active means growth percent below 10; inactive means the rest.
# System: NCI-H23 lung
# Assay: NCI-60 one-dose screen, 48 h (100 = growth as untreated, 0 = no growth, -100 = all killed)
# Details: 10 µM unless noted
row,Structure (SMILES),growth
1,COc1cc(-c2nn(C)nc2-c2cc3ccccc3s2)cc(OC)c1OC,30.4% (inactive)
2,O=C1NC(=S)N[C@H]1CC(=O)n1cnc2ccccc21,92.3% (inactive)
3,O=S(=O)(Nc1ccc(I)cc1F)c1ccc(-c2cnc(C3CC3)o2)cc1,71.2% (inactive)
4,CC[C@@H](C(=O)[C@@H](C)[C@@H](O)[C@H](C)[C@@H]1O[C@@H]([C@@H](CC)C(=O)O)CC[C@@H]1C)[C@H]1OC2(C=C[C@@H](O)[C@]3(CC[C@@](C)([C@H]4CC[C@](O)(CC)[C@H](C)O4)O3)O2)[C@H](C)C[C@@H]1C (stereo partly specified),4.65% (active)
5,CCOC(=O)c1csc(NC(=O)COc2cccc(/C=C3\CSc4ccccc4C3=O)c2)n1,9.12% (active)
6,CN1CCN(c2ccc3nc(-c4ccc(OCCCCN5CCN(CCCCN6C(=O)c7cccc8cccc(c78)C6=O)CC5)cc4)[nH]c3c2)CC1,85.3% (inactive)
7,Cc1ncc(C(=O)Nc2ccc(CN3CCN(C)CC3)c(C(F)(F)F)c2)cc1C#Cc1cnc2cccnn12,-38.4% (active)
8,Cc1nc2c3c(-c4ccccc4)c(-c4ccccc4)oc3ncn2n1,93.1% (inactive)
9,O=C(N/N=C/c1ccccc1O)c1ccccc1Nc1ccnc(C(F)(F)F)c1,30.2% (inactive)
10,COC(=O)[C@]12CCC(C)(C)C[C@H]1[C@H]1C(=O)C[C@@H]3[C@@]4(C)c5c([nH]c6ccccc6c5=O)C(C)(C)[C@@H]4CC[C@@]3(C)[C@]1(C)CC2,65.8% (inactive)
11,COc1ccc(-c2n[nH]nc2-c2csc3ccccc23)cc1OC,35% (inactive)
